Ba/F3 V617F tox = lowers viability of Ba/F3 cells expressing EpoR and JAK2V617F | 220,000 compounds, 1.1% hits | inhibition, % at 5.6 µM | ATP luminescence | AID 1446;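 active = inhibition above the campaign mean plus 3 SD over all tested compounds, cut at about 24% in these data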;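 note: cytokine-independent growth of Ba/F3 cells driven by EpoR plus mutant JAK2; 0% = DMSO-treated cells and 100% = JAK inhibitor I control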
IEC-6 tox = kills IEC-6 intestinal cells in KLF5 counter-screen | IEC-6 cytotoxicity, luminescence viability | inhibition, % at 5 µM | 290,000 compounds, 0.78% hits; in the data active = inhibition above about 22%;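 note: 0% = plate median of test compound wells and 100% = cytotoxic reference compound wells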
APP 5UTR inh = APP translation inhibition; SH-SY5Y APP 5'UTR-luciferase reporter, luminescence; inhibition, % at 2 µM; 190,000 compounds, 0.82% hits;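 active = inhibition above a set limit, derived from the sample mean plus 3 SD, cut at about 45% in these data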
BaF3 parental = parental Ba/F3 viability inhibition as JAK2V617F counter-screen | 220,000 compounds, 1.1% hits | inhibition, % at 5.6 µM | CellTiter-Glo ATP luminescence;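 active = inhibition above a per-campaign cutoff, the mean inhibition of all tested compounds plus 3 SD, cut at about 27% in these data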;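 note: 0% = DMSO wells and 100% = JAK Inhibitor I control wells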
aSyn 5UTR inh = 5' untranslated region of α-synuclein, MLPCN primary screen; alpha-synuclein 5'UTR reporter, inhibitor activity; 300,000 compounds, 0.82% hits; inhibition, % (tested at 7.5 µM); in the data active = inhibition above about 60%;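 note: H4 neuroglioblastoma cells stably carrying SNCA 5'UTR luciferase fusion; 0% = DMSO wells and 100% = positive control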
KLF5 inh = suppresses KLF5 promoter-driven expression; DLD-1 KLF5 promoter-luciferase reporter, luminescence; inhibition, % at 5 µM; 290,000 compounds, 0.23% hits; AID 1700;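 active = inhibition above a per-plate limit of that plate's mean compound inhibition plus 3 SD, cut at about 60% in these data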;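 note: 0% = DMSO wells and 100% = LY294002 at 200 µM; higher means less KLF5 promoter-driven luciferase light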
* = called active by the depositor; i = inactive; x = not tested or not shown. Only some compounds are listed: those with a hit (about 2.2% of all), similar ones and a draw of the others.

SMILES	Ba/F3 V617F tox	IEC-6 tox	APP 5UTR inh	BaF3 parental	aSyn 5UTR inh	KLF5 inh
Cc1ccc(S(=O)(=O)/N=C2/C=C(Sc3ncn[nH]3)C(=O)c3ccccc32)c(C)c1	54*	7	66*	14	x	-2
COc1cccc2c1OCC(C(=O)O)C2 (configuration not stated)	-1	-5	1	8	16	-15
O=C(NCc1ccco1)c1ccc(S(=O)(=O)c2cccc(S(=O)(=O)N3CCOCC3)c2)cc1	1	2	-1	3	11	4
OCCNc1cnc2ccccc2n1	-2	5	49*	-3	-17	-14
CC1CCCN(S(=O)(=O)c2ccc(NC(=O)CNC3CCCC3)cc2)C1 (configuration not stated)	x	3	x	x	1	-7
COc1ccc(C(C)=O)cc1COC(=O)CNC(=O)c1cc(C)cc(C)c1	70*	4	3	38*	-14	-12
O=C(Nc1cnn(Cc2ccc(F)cc2)c1)c1noc2c1CCCC2	55*	19	-59	58*	-105	16
Cc1cc(NC(c2cccnc2)c2ccc3cccnc3c2O)no1 (configuration not stated)	1	18	54*	-1	77*	28
CCc1nc(Nc2ccncc2)c2oc3ccccc3c2n1	15	0	-27	29*	-27	-5
O=C(Nc1ccc(OCc2ccccc2Cl)cc1)c1cccnc1	x	17	x	x	90*	-1
CC(=NCCN1CCN(C(=S)Nc2ccccc2)CC1)C1=C(O)CC(C)(C)CC1=O	0	-1	-9	9	9	-20
O=C(Nc1ccc(Cl)c(Cl)c1)c1ccc(Cn2c(=O)[nH]c3ccsc3c2=O)cc1	-4	0	9	-1	2	-19
COc1ccccc1NC(=O)C(C)OC(=O)CCC1CCCCC1 (configuration not stated)	x	-5	x	x	-8	-5
O=C(c1ccc2c(c1)OCO2)N1CCCc2ccccc21	7	7	-26	8	-4	6
O=C(Nc1nc(-c2ccccn2)cs1)c1cccc(-n2cnnn2)c1	53*	16	x	63*	83*	9
Cc1ccc(S(=O)(=O)ON2C(=O)c3ccccc3C2=O)c(C)c1	0	0	56*	2	x	-13
O=C(COc1ccc(F)cc1Cl)Nc1ccc(N2CCOCC2)cc1N1CCOCC1	x	x	x	x	18	x
COc1ccccc1CC(=O)NN1C(=O)c2ccccc2C1=O	5	10	-5	35*	17	-10
Cc1cc(SCC(=O)N/N=C/c2ccc(O)cc2O)c(C)cc1Br	1	5	49*	3	78*	38
Oc1ccc(Nc2nc(N3CCCC3)c3ccccc3n2)cc1	48*	13	8	61*	i	-19
CCN(CCO)c1ccc(N=Nc2cc(C)[nH]n2)cc1	-5	-5	x	-1	102*	41
Nn1c(=O)[nH]c2ccccc2c1=O	-1	0	2	38*	11	-32
COc1ccc(C(=O)Nc2ccc(N3CCN(C)CC3)cc2)cc1	x	-3	x	x	-165	-138
FC(F)(F)c1cc(Oc2ccc(Cl)cc2)nc(-c2ccccn2)n1	-5	1	-1	0	9	11
O=C(Cc1ccccc1)N/N=C/c1ccccc1F	-1	-2	-10	1	x	-25
SMILES	Ba/F3 V617F tox	IEC-6 tox	APP 5UTR inh	BaF3 parental	aSyn 5UTR inh	KLF5 inh
CC1CCCCN1S(=O)(=O)c1ccc(S(=O)(=O)N(Cc2ccccc2)Cc2ccco2)cc1 (configuration not stated)	-3	2	58*	4	16	-12
CC(C)c1cccc(C(C)C)c1NC(=O)COc1nncc2ccccc12	0	-8	-5	9	-5	-17
Cc1ccc(CNC(=O)c2ccc(N3CCCC3=O)cc2)cc1	-5	0	2	4	-21	12
O=C(c1cnn2ccccc12)N1CCN(C2CCCCC2)CC1	-4	-2	-14	-1	1	-23
CCC1=Nc2cc(C(=O)NCCN3CCOCC3)ccc2Sc2ccccc21	x	-1	x	x	3	-23
Fc1ccc(NC(=S)NCCc2ccccc2)c(F)c1F	42*	-2	-2	54*	-43	-42
COCCNC(=O)c1ccc(CS(=O)(=O)c2ccccc2OC)o1	x	-4	x	x	-2	-50
COc1ccc(N(C)C(=O)C2CCN(S(=O)(=O)c3cccc4nonc34)CC2)c(OC)c1	x	4	x	x	13	2
CCCC(c1nnnn1CC1CCCO1)N1CCN(c2cc(Cl)ccc2C)CC1 (configuration not stated)	-6	0	-13	31*	22	-6
CCOc1cc(S(=O)(=O)n2ccnc2)ccc1Br	2	1	1	5	-6	-22
CCOC(=O)N1CCN(c2c(NCc3ccc(F)cc3)c(=O)c2=O)CC1	16	8	x	31*	-16	41
Cc1nc(NC(=O)c2ccccc2)sc1-c1csc(N)n1	61*	17	-49	69*	-39	-79
CC1(C)N=c2ccc([N+](=O)[O-])c(N)c2=[N+]1[O-]	69*	-2	x	63*	21	-12
CC(C)CC(OC(=O)c1nsc(Cl)c1Cl)C(=O)NCC1CCCO1 (configuration not stated)	x	3	x	x	-31	-48
COc1cc(OC)cc(-c2nnc(SCC(=O)Nc3cc(C)on3)o2)c1	1	-5	-8	95*	x	-19
CCCCc1c(C)c(C#N)c2nc3ccccc3n2c1Cl	-5	3	82*	4	109*	-16
CCc1cc(OCCN2C(=O)NC(C)(C)C2=O)ccc1Cl	0	2	2	5	18	-39
COc1cc(/C=C2\SC(=S)N(CCC(=O)Nc3ccc(O)cc3)C2=O)cc(OC)c1OC	x	0	x	x	-15	-11
O=C(CSc1ncnc2nc[nH]c12)c1ccc([N+](=O)[O-])cc1	36*	15	x	23	10	-2
OCCCN=c1cc(-c2ccccc2)oc2ccc(Cl)cc12	-1	-1	-35	7	-440	-104
CCOc1ccc(-n2c(-c3ccccc3)c[n+]3c2CCCCC3)cc1	89*	22	-12	70*	-10	-7
CC1(C)Cc2c(sc(NC(=O)C(=O)N3CCCC3)c2C(=O)O)CO1	x	5	x	x	-2	-14
CCCCCNc1nc2sc3c(c2c(=O)n1-c1cccc(Cl)c1)CCN(C)C3	76*	5	x	68*	x	-10
O=C(N/N=C(\c1ccccc1)c1ccccn1)c1cccc([N+](=O)[O-])c1	99*	89*	85*	91*	99*	67*
Cc1ncc(C(=O)O)c(C(=O)O)c1N	-3	-1	-12	-8	-4	-18
O=C(CNC(=O)c1ccccc1Br)N/N=C/c1ccccc1O	3	4	16	5	4	-15
COc1ccc(-c2csc(NC(=O)c3ccccc3NS(=O)(=O)c3ccc(F)c(F)c3)n2)cc1	100*	58*	-6	103*	74*	78*
O=C(N/C(=C\c1ccco1)C(=O)N1CCCC1)c1cccs1	0	4	-7	2	x	-7
CC(=O)Nc1cccc(C(=O)/C=C/c2ccc(/C=C/C(=O)c3cccc(NC(C)=O)c3)cc2)c1	1	-1	92*	6	-129	5
COC(=O)c1sc(S(=O)(=O)NCc2ccccc2)c(C(=O)OC)c1C	-4	1	-9	4	-28	3

Screening results from PubChem BioAssay.
